Screening data deposited in PubChem by National Center for Advancing Translational Sciences (NCATS).
Sfp inh = qHTS Assay for Inhibitors of Bacillus subtilis Sfp phosphopantetheinyl transferase (PPTase). Biochemical Sfp PPTase activity, qHTS. Potency, µM, for the others: largest response in the series, negative = inhibition, actives largely listed as inhibitors. hit rate 3.5% among 310,000;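 further: the enzyme is Sfp with the accession as filed and its product quenches rhodamine fluorescence; 0% = enzyme reaction without inhibitor and -100% = no enzyme wells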
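Fluorescence-quenching assay: 15 nM Sfp-PPTase preincubated 15 min at room temperature with compound, then 5 uM rhodamine-CoA and 12.5 uM BHQ-2-labelled YbbR peptide added. Fluorescence (ex 525/em 598 nm) read at start and after 30 min; difference gives rate.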
HP1b chromo inh = HTS for Inhibitors of HP1-beta Chromodomain Interactions with Methylated Histone Tails | Potency, µM (doses to about 114 µM), without a hit: at the highest dose activity change, negative = inhibition, hits mostly inhibitors | AlphaScreen HP1-beta / biotin-H3K9me3 peptide binding | hit rate 0.56% among 390,000; further: nearly all actives have a fitted effect of over 70% in size
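AlphaScreen: HP1-beta (50 nM) preformed 30 min with biotin-H3(1-18)K9me3 peptide (50 nM) in PBS pH 7.4, 0.01% Tween-20. Compound added for 30 min at RT, then streptavidin donor/nickel chelate acceptor beads (10 ug/mL) for 30 min.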
G9a block = qHTS Assay for Inhibitors of Histone Lysine Methyltransferase G9a. Histone-lysine N-methyltransferase EHMT2 (Homo sapiens), Q96KQ7. G9a H3K9 monomethylation, AlphaScreen, 2 h. Potency, µM (series often up to 102 µM), inactives show top-dose activity, negative = inhibition, hits mostly inhibitors. AID 504332, 2011. hit rate 8.8% among 350,000; further: on the % scale 0 is the no-effect control and ±100 the full control effect; nearly all actives have a fitted effect of over 75% in size
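Using a bead-based AlphaScreen, monomethylated H3K9 product from 2 h room-temperature reactions (G9a 20 nM, peptide 500 nM, SAM 20 uM) was detected with 0.5 ug/mL rabbit anti-H3K9me1 antibody.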
PLK1 PBD block = qHTS for Inhibitors of PLK1-PDB (polo-like kinase 1 - polo-box domain): Primary Screen. Serine/threonine-protein kinase PLK1 (Homo sapiens), P53350. Plk1 PBD binding of FITC phosphopeptide, fluorescence polarization. Potency, µM, inactives show max response, negative = inhibition, actives largely listed as inhibitors. hit rate 2.8% among 360,000. AID 720504, 2013; further: series mostly up to about 57 µM; on the % scale 0 is the no-effect control and ±100 the full control effect; nearly all actives have a fitted effect of over 65% in size
JMJD2A Tudor inh = qHTS Assay for Inhibitors of JMJD2A-Tudor Domain. Lysine-specific demethylase 4A (Homo sapiens), O75164. AlphaScreen JMJD2A-Tudor / H3K4me3 peptide binding. Potency, µM (doses to about 114 µM), for inactives: top-dose activity change, negative = inhibition, hits mostly inhibitors. hit rate 4.4% among 390,000. AID 504339, 2011; further: on the % scale 0 is the no-effect control and ±100 the full control effect; nearly all actives have a fitted effect of over 50% in size
Target sequence (O75164 whole entry, looked up, the tested form may be a part): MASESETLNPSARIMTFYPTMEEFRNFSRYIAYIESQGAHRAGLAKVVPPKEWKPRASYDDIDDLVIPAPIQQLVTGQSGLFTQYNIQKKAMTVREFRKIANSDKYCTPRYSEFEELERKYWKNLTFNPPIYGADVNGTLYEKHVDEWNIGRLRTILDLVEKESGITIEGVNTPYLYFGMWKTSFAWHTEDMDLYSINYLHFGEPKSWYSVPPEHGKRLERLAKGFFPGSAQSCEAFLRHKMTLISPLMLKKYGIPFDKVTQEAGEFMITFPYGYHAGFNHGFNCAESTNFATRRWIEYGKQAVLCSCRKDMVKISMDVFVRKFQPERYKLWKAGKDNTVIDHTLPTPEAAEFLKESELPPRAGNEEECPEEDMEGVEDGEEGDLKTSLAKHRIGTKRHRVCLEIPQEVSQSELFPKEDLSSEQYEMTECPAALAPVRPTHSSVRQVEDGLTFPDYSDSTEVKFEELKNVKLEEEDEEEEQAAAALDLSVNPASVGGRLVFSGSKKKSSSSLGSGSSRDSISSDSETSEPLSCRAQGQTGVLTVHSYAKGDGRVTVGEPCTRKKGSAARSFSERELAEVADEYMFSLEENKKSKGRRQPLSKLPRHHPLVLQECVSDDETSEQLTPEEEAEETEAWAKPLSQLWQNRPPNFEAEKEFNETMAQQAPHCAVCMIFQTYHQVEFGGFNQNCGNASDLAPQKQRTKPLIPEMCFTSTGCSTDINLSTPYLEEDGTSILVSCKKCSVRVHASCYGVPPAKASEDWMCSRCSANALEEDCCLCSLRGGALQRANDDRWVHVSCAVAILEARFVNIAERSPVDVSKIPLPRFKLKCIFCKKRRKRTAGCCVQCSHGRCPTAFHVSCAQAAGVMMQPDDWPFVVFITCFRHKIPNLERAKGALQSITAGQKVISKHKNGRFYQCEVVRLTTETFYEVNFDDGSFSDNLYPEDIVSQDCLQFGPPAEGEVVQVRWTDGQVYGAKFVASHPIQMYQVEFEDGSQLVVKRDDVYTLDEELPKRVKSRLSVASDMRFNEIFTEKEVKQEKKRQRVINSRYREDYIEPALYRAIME
BAZ2B block = qHTS Assay for Inhibitors of BAZ2B; hit rate 4.4% among 360,000; Bromodomain adjacent to zinc finger domain protein 2B (Homo sapiens), Q9UIF8; AID 504333, 2011; Potency, µM (series often up to 114 µM), without a hit: top-dose activity change, negative = inhibition, hits mostly inhibitors; AlphaScreen BAZ2B-H3K14Ac peptide displacement; further: on the % scale 0 is the no-effect control and ±100 the full control effect; nearly all actives have a fitted effect of over 60% in size
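BAZ2B (50 nM) with biotin-H3(5-23)K14Ac peptide (50 nM) in PBS pH 7.4, 0.01% Tween-20, preformed 30 min, then compound 30 min at room temperature; top concentration 110uM. AlphaScreen streptavidin donor/nickel chelate acceptor beads (10 ug/mL final), 20 min dark, signal read.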
* marks the source's active call; other numbers are inactive results; [ ] = another dose, or the depositor's remark. Only some compounds are listed: those with a hit (about 12% of all), similar ones and a draw of the others. The call rests on the fitted dose curve; in most records, active means well fitted curve in the direction sought with a large enough effect; inconclusive means small, poorly fitted or top-dose-only effect, or another doubt; inactive means no such curve, though single readings can be large; an effect the other way counts as inactive or inconclusive. Potency means the concentration at half of the fitted maximal effect.

For CCCCNC(=O)C1(C)CCCCN1C(=O)c1ccc2c(c1)C(C)(C)CCC2(C)C (centres undefined) the results were PLK1 PBD block -5.5%.
`CCOc1ccc(C(=O)NCCc2csc(-c3cccc(C)c3)n2)cc1` gave HP1b chromo inh 34.1%[57 µM], G9a block 10.2%[59 µM], JMJD2A Tudor inh 8.7% and BAZ2B block 4.8%.
CC(=O)c1c(C)nc(-c2ccc(Cl)cc2)nc1N was read as Sfp inh -16.4%, HP1b chromo inh 24.0%, G9a block -45.6%, PLK1 PBD block -18.2%, JMJD2A Tudor inh -17.4% and BAZ2B block 79.4µM*.
Screening CCc1ccc(-n2ccc(=O)c(C(=O)O)n2)cc1 returned Sfp inh 10.3%, HP1b chromo inh 37.7%, G9a block -8.1%, PLK1 PBD block -24.3%, JMJD2A Tudor inh inconclusive and BAZ2B block -15.2%.
Screening COc1cc(/C=C(\C#N)C(=O)c2c(C)[nH]c3ccccc23)cc(OC)c1OC returned Sfp inh -15.7%, HP1b chromo inh inconclusive, G9a block 44.7µM*, PLK1 PBD block inconclusive, JMJD2A Tudor inh 28.2µM* and BAZ2B block -13.4%.
Cc1cc2c(Nc3ccccc3)ncnc2s1 was read as Sfp inh 0.3%, HP1b chromo inh 23.7%, G9a block inconclusive, PLK1 PBD block -12.2%, JMJD2A Tudor inh -4.8% and BAZ2B block -13.2%.
`Cn1c(CCN2CCOCC2)nc2cc(NC(=O)COc3ccccc3)ccc21` gave Sfp inh 9.2%, HP1b chromo inh 10.3%, G9a block -33.4%, PLK1 PBD block -7.7%, JMJD2A Tudor inh -16.2% and BAZ2B block -5.0%.
CCNC(=O)CCSc1nnc(-c2ccncc2)o1 was read as Sfp inh 20.2%, HP1b chromo inh 0.5%, G9a block 0.2%, PLK1 PBD block -12.0%, JMJD2A Tudor inh -11.2% and BAZ2B block -18.4%.
`Cc1ccc(-n2nc(C)c3c(C)cc(=O)n(CC(=O)Nc4cccc(C)c4C)c32)cc1` gave HP1b chromo inh -7.4%, G9a block 12.5%[59 µM], JMJD2A Tudor inh -15.0% and BAZ2B block -3.9%.
CC(=O)N(CCC(Cc1ccccc1)c1ccc2c(c1)OCO2)Cc1ccccc1F (centres undefined) was read as Sfp inh 70.8µM*, HP1b chromo inh 40.6%, G9a block 21.8%, PLK1 PBD block -7.1%, JMJD2A Tudor inh -7.8% and BAZ2B block -3.3%.
For CCC(C)N(CCNC(=O)CC1Oc2ccccc2NC1=O)C1CCCCC1 (centres undefined) the results were Sfp inh 4.4%, HP1b chromo inh 58.1%, G9a block 50.1µM*, PLK1 PBD block -17.5%, JMJD2A Tudor inh -6.9% and BAZ2B block 7.5%.
Screening Cc1cc(NS(=O)(=O)c2ccc(Nc3nc(-c4sc(C)nc4C)cs3)cc2)no1 returned Sfp inh 0.0%, G9a block -13.0% and BAZ2B block -2.4%.
`CCCCCC1(C)NC(=S)N(c2ccccc2)N1` (centres undefined) gave Sfp inh 39.8µM*, HP1b chromo inh -6.9%, G9a block inconclusive, PLK1 PBD block -10.4%, JMJD2A Tudor inh 50.1µM* and BAZ2B block inconclusive.
O=c1c(-c2c(O)cc(O)c3c(=O)cc(-c4ccc(O)cc4)oc23)c(-c2ccc(O)cc2)oc2cc(O)cc(O)c12 was read as Sfp inh inconclusive, HP1b chromo inh -22.0%, G9a block inconclusive, PLK1 PBD block inconclusive, JMJD2A Tudor inh 50.1µM* and BAZ2B block 28.2µM*.
For Cc1ccc(NC2CCCN(C(=O)c3cn4cccc(C)c4n3)C2)cc1C (centres undefined) the results were Sfp inh 14.6%, HP1b chromo inh 6.1%, G9a block inconclusive, PLK1 PBD block 6.6%, JMJD2A Tudor inh -18.2% and BAZ2B block -25.3%.
For NCCC[C@@H](CC(=O)N[C@@H]1CCNC[C@H]1C(=O)N[C@H](CC(=O)N[C@@H](CCC(=O)O)CC(=O)O)Cc1c[nH]c2ccccc12)NC(=O)C[C@H](Cc1ccccc1)NC(=O)[C@@H]1CCCC[C@H]1N the results were Sfp inh 5.8%.
`Cc1ccc(C(=O)Oc2coc(CSc3nnc(NC(=O)c4cccs4)s3)cc2=O)cc1` gave Sfp inh 1.3%, HP1b chromo inh 30.2%, G9a block 12.6µM*, PLK1 PBD block -11.2%, JMJD2A Tudor inh -35.7% and BAZ2B block -37.4%.
Screening O=C(N/N=C/c1ccco1)C1CC1(c1ccccc1)c1ccccc1 (centres undefined) returned Sfp inh 5.0%, HP1b chromo inh 7.9%, G9a block 39.8µM*, PLK1 PBD block -10.0%, JMJD2A Tudor inh -20.8% and BAZ2B block inconclusive.
Cc1ccc(-n2c(C)cc(C3=NNC(=NC4CC4)SC3)c2C)cc1C was read as Sfp inh -28.6%, HP1b chromo inh inconclusive, G9a block 44.7µM*, PLK1 PBD block -3.4%, JMJD2A Tudor inh 50.1µM* and BAZ2B block 50.1µM*.
`Cc1cccc2cc(CN(CC3CCCO3)C(=S)NCc3ccco3)c(=O)[nH]c12` (centres undefined) gave Sfp inh 50.1µM*, HP1b chromo inh 3.8%, G9a block -6.3%[59 µM], PLK1 PBD block -13.6%, JMJD2A Tudor inh -13.6% and BAZ2B block -1.8%.
`COc1ccc(-c2cc(=O)oc3c4c(ccc23)OCN(Cc2cccc(OC)c2)C4)cc1` gave HP1b chromo inh 63.4%, G9a block 0.3%[59 µM], JMJD2A Tudor inh -13.9% and BAZ2B block -0.9%.
Screening Cc1ccc(/C=N/Nc2ccc(F)cc2)s1 returned Sfp inh 0.8%, HP1b chromo inh -7.9%, G9a block 50.1µM*, PLK1 PBD block -13.0%, JMJD2A Tudor inh inconclusive and BAZ2B block inconclusive.
`CCCC(=O)c1ccc(N2CCC(C)CC2)c(F)c1` gave Sfp inh inconclusive, HP1b chromo inh 61.7%, G9a block 84.3%, PLK1 PBD block 23.8µM*, JMJD2A Tudor inh 82.1% and BAZ2B block 76.1%.
`Cc1ccccc1OC1C=CC(C#Cc2ccc(Br)cc2)OC1CO` (centres undefined) gave Sfp inh 37.2%.
Screening CCC(Sc1nc(C)cc(=O)[nH]1)C(=O)Nc1nc2c(s1)CCCC2 (centres undefined) returned Sfp inh -5.3%, HP1b chromo inh 21.2%, G9a block 44.7µM*, PLK1 PBD block -11.9%, JMJD2A Tudor inh -17.9% and BAZ2B block inconclusive.
Screening O=C(NNC(=O)c1ccc(Br)cc1)c1ccncc1 returned Sfp inh 20.9%, HP1b chromo inh 50.5%, G9a block -33.5%[0.501 µM], PLK1 PBD block 3.0%, JMJD2A Tudor inh 4.3% and BAZ2B block -0.4%.
